This is part of a sample that, as a whole, favours compounds with a hit. Of some 83,000 tested, about 20% had one in any assay.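 Testing used 96-well plates and a 48-hour single-concentration exposure. Example: -40 means 40% of the starting cells died.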 Values without a mark were called inactive. The source made the active and inactive calls. Rule for the calls: active = growth percent below 10; inactive = the rest.
Legend:
Test in all cases: NCI-60 one-dose screen, 48 h (100 = growth as untreated, 0 = no growth, -100 = all killed)
786-0 renal = settings: 10 µM unless noted
DU-145 prostate = settings: 10 µM unless noted
MDA-MB-231 breast = settings: 10 µM unless noted
SF-268 CNS = settings: 10 µM unless noted
SF-539 CNS = settings: 10 µM unless noted
UACC-257 melanoma = settings: 10 µM unless noted
HCT-15 colon = settings: 10 µM
SNB-19 CNS = settings: 10 µM unless noted
PC-3 prostate = settings: 10 µM unless noted
UACC-62 melanoma = settings: 10 µM unless noted
LOX IMVI melanoma = settings: 10 µM unless noted
SK-MEL-28 melanoma = settings: 10 µM unless noted
SN12C renal = settings: 10 µM unless noted
MOLT-4 leukemia = settings: 10 µM
OVCAR-8 ovarian = settings: 10 µM unless noted
OVCAR-3 ovarian = settings: 10 µM unless noted
MDA-MB-435 melanoma = settings: 10 µM unless noted
SW-620 colon = settings: 10 µM unless noted
MCF7 breast = settings: 10 µM unless noted
KM12 colon = settings: 10 µM unless noted

Compound	growth (786-0 renal) [%]	growth (DU-145 prostate) [%]	growth (MDA-MB-231 breast) [%]	growth (SF-268 CNS) [%]	growth (SF-539 CNS) [%]	growth (UACC-257 melanoma) [%]	growth (HCT-15 colon)	growth (SNB-19 CNS) [%]	growth (PC-3 prostate) [%]	growth (UACC-62 melanoma) [%]	growth (LOX IMVI melanoma)	growth (SK-MEL-28 melanoma) [%]	growth (SN12C renal)	growth (MOLT-4 leukemia)	growth (OVCAR-8 ovarian) [%]	growth (OVCAR-3 ovarian)	growth (MDA-MB-435 melanoma) [%]	growth (SW-620 colon)	growth (MCF7 breast) [%]	growth (KM12 colon) [%]
O=S(=O)(Cl)c1ccccc1 (tested in a mixture with another compound)	102	109	117	104	102	97.1	101%	100	103	106	98.8%	103	102%	93%	108	106%	115	96.9%	93.1	108
CC1(C)N=C(N)N=C(N)N1c1ccc(OCCCCNC(=O)c2ccc(S(=O)(=O)F)cc2)c(Cl)c1	40.9	55	105	40.7	64.9	54.7	94.9%	103	23.4	44.1	25.7%	96	44.7%	57.9%	32.7	119%	30.6	35.1%	34.7	66.5
N#[N+]c1nc2nc(N)[nH]c(=O)c2[nH]1	102	105	107	104	101	88.8	97.9%	99.8	96.8	97.7	98.5%	111	99.9%	103%	100	113%	100	97.9%	90.7	108
O=C1NC(=S)NC(=O)C1=Cc1ccccc1	123	122	104	110	103	115	99.5%	107	96.3	106	85.1%	122	106%	115%	110	121%	124	96%	93.2	109
CC(=O)O[C@H]1CCC2C3CCC4=C/C(=N/O)CCC4(C)C3CCC21C (some centres undefined)	76.9	93.1	110	75.9	87.6	114	72.3%	90.7	93.6	91.4	93%	103	103%	72.6%	99.3	107%	20.3	74.4%	110	78
COc1cc[c]([Hg][Cl])cc1	56	–	46.2	56.8	85.2	65.5	-42.8% (active)	28.6	77.6	12.5	-84.2% (active)	20.7	-6.35% (active)	-7.01% (active)	69.8	-71.5% (active)	34.3	18.9%	27.9	102
Cc1cccc(N=C2c3cc([N+](=O)[O-])ccc3-c3c2cc([N+](=O)[O-])cc3[N+](=O)[O-])c1	60	88	60.2	58.7	97.7	90.8	34.2%	82.5	16.8	77.5	39.3%	97.2	26.4%	27.5%	64.5	50.4%	45	-54.9% (active)	21.3	52.4
CN=C(NN)NN	103	111	120	103	104	109	104%	121	93.3	116	98.1%	118	113%	102%	99.3	102%	99.8	107%	99.3	108
